# Measured values from ChEMBL document CHEMBL4513216, “Probing the Open Global Health Chemical Diversity Library for Multistage-Active Starting Points for Next-Generation Antimalarials” (ACS Infect Dis, 2020).
# Screen size: about 68,000 compounds; about 2,700 (4%) showed an effect of 50% or more. Many of the other results were omitted from the sample, so strong results are more common in it than they were.
# Tested on: Plasmodium berghei
# Test: Screen against P. berghei liver stage (PbLuc), transformed with Luciferase, at 2uM
# Format: functional, HepG2
# Conditions: tested at 2 uM
row,SMILES,INHIBITION
1,CCNc1cc2c(nn1)CCN(C(=O)c1cccc3c1OCO3)C2,1.63%
2,Cc1ccc([C@]2(O)CC[C@H]3CN(Cc4cccnc4)C[C@H]32)nc1,12.16%
3,CC(Sc1nnnn1C1CCOCC1)C(F)(F)F (stereo not drawn),5.55%
4,CN1CCC2(CC1)CN(C)C(=O)C[C@@H]2C(F)(F)F,6.22%
5,CC(C)C(=O)N1CCC2(CN(CC3CCCC3)C2)C1,0.32%
6,Cc1nccc(N2CCCC(C)(C(=O)NC3CCCC3)C2)n1 (stereo not drawn),1.42%
7,C[C@H](C(=O)N1Cc2ccccc2CC2(CCCN2C)C1)c1ccccc1 (stereo partly drawn),29.56%
8,COCCSCC(=O)NCc1ccc(N(C)C)nc1,1.8%
9,O=C1OCCN1Cc1ncnn1Cc1c(F)cccc1Cl,59.94%
10,CC(C(=O)NCc1ccnc(N2CCN(C)CC2)c1)n1cccn1 (stereo not drawn),53.12%
11,Cc1cc(S(=O)(=O)Nc2cccc(I)c2)sc1C(=O)O,-21.72%
12,COc1ccc2c(c1)c(C(=O)Nc1nnn[nH]1)cn2C(C)C,-2.44%
13,CN(Cc1ccncc1)CC(c1cccs1)N1CCOCC1 (stereo not drawn),-10.66%
14,c1ccc2oc(CCCN3CCCC3c3noc(C4CC4)n3)nc2c1 (stereo not drawn),18.86%
15,CC(=O)NCCNC(=O)CN1CCOC(Cn2cccn2)C1 (stereo not drawn),-21.68%
16,O=C(NCCCO)c1cc(-c2ccc3c(c2)CCO3)n[nH]1,-56.16%
17,CCC1=NC(SCC(=O)c2ccc(Cl)cc2)c2cc(CC)sc2N1 (stereo not drawn),-77.67%
18,O=S(=O)(C1CC1)N1CCC2(CN(c3ncccn3)C2)C1,-12.25%
19,CCc1nc(C2CCCN(C(=O)c3ccc4[nH]nnc4c3)C2)no1 (stereo not drawn),38.72%
20,COc1ccc2nnc(CCC(=O)Nc3nc4c(s3)CCC4)n2n1,58.29%
21,COc1cc(NC(=O)c2ccccc2F)c(C(=O)N(C)C)cc1OC,5.52%
22,O=C(C1CCCC1)N1CCC2(CC1)OCCO2,-29.58%
23,CCOc1ccccc1NC(C)C(=O)N(C)Cc1cccc(F)c1 (stereo not drawn),4.8%

row,SMILES,INHIBITION
1,Cc1nc(O)cc([C@@H]2CN(C(=O)C3CC3)C[C@H]2c2ccccc2F)n1,-7.22%
2,COc1ccc(CN(C)C(=O)NC(C)c2nncn2C)cc1F (stereo not drawn),-6.61%
3,CC(Cn1cncn1)NC(=O)NCC(C)(C)Cc1ccccc1 (stereo not drawn),46.98%
4,Cc1cc(C)n(CC2CCCN2CC(=O)Nc2nncs2)n1 (stereo not drawn),37.08%
5,COCc1cnc2n1CCN(C(=O)C1=CCCC1)C2C (stereo not drawn),53.46%
6,CC(C)c1ncncc1C(=O)N1CCN(Cc2cscn2)CC1,-43.47%
7,CC(C)[C@H]1CN(c2cnccn2)C[C@@H]1NC(=O)C1(C#N)CCOCC1,2.3%
8,Fc1ccc(OCCNC2CCN(Cc3ccncc3)CC2)c(F)c1,4.19%
9,Cc1ccc(C(=O)N(Cc2cccc(F)c2)C2CC2)c(=O)[nH]1,63.46%
10,CCS(=O)(=O)c1ccccc1C(=O)NCc1ccnc(N(C)C)c1,56.67%
11,CC(C)c1cc(CN(C)C(=O)CN2CCCCC2=O)no1,-11.61%
12,CCc1nc(C2CCCN(C(=O)c3ccc(O)nc3)C2)no1 (stereo not drawn),9.82%
13,CNS(=O)(=O)c1ccc(CNC(=O)N(C)C(C)COC)cc1 (stereo not drawn),-30.49%
14,Cc1noc(C)c1C(=O)N1CC[C@H]2C[C@@H](c3nccs3)O[C@@H]2C1,-17.88%
15,CC1CN(C(=O)Nc2cc(C(F)(F)F)c[nH]c2=O)CC(C)(C)O1 (stereo not drawn),51.31%
16,Cc1cc(CN(C)C(=O)NC(C)Cc2ccco2)no1 (stereo not drawn),45.62%
17,O=C(Cc1cnc(-c2c(Cl)cccc2Cl)s1)N1CCC2(CC1)OCCO2,-6.29%
18,NS(=O)(=O)CCN1CCOC(c2ccsc2)C1 (stereo not drawn),-10.36%
19,COC1COC2(CCN(Cc3ccco3)CC2)C1 (stereo not drawn),24.91%
20,Cc1nn(CC(=O)NCCc2ccncc2)c(=O)n1Cc1ccccc1,53.98%
21,Cc1cc(C(=O)NCC2COCc3c(C)nnn3C2)no1 (stereo not drawn),14.39%
22,c1ccc2oc(CN3CCCC3c3noc(C4CC4)n3)nc2c1 (stereo not drawn),63.68%
23,COCCSCC(=O)NCc1ccnc(N(C)C)c1,50.61%

row,SMILES,INHIBITION
1,Cc1ccc(CN2CCN(C(=O)c3ccc(Br)o3)CC2)cc1,45.77%
2,Cc1csc(N2CCC(NCC3(O)CCc4ccccc43)CC2)n1 (stereo not drawn),72.05%
3,COc1cc(OC)c(C2CC(=O)Oc3cc(C)[nH]c(=O)c32)c(OC)c1 (stereo not drawn),14.96%
4,CCN(CCO)C(=O)C1CCC(=O)N(CCc2cccc(F)c2)C1 (stereo not drawn),30.62%
5,CCc1nc2c(NCC3COc4cc(OC)ccc4C3)ncnc2o1 (stereo not drawn),23.17%
6,COC(=O)C(NC(=O)Nc1ccc(C(C)=O)cc1)C(C)C (stereo not drawn),-7.05%
7,CC(C)N(Cc1ccc(C#N)cc1)Cc1nnsc1Cl,22.34%
8,Cn1cnc(S(=O)(=O)N2CC3(CCN(CC4CC4)C3)C2)c1,35.84%
9,CC(C)c1nc(C2CCCN2Cc2ccon2)no1 (stereo not drawn),56.02%
10,O=C(c1cccc(OC2CCCC2)c1)N1CCCC(n2cncn2)C1 (stereo not drawn),27.55%
11,Cc1noc(CN(C)CC2CCCN(CCc3ccc(Cl)cc3)C2)n1 (stereo not drawn),35.26%
12,Cc1ccc([C@]2(O)CC[C@H]3CN(Cc4cccc(Cl)c4Cl)C[C@H]32)nc1,45.82%
13,C1CC(c2nnc(CN3CCCC3c3noc(C4CC4)n3)o2)C1 (stereo not drawn),21.43%
14,O=C(c1nc(Cc2c[nH]c3ccccc23)no1)N1CCOCC1,-33.88%
15,O=C(Cc1ccc(F)cc1)NCCNS(=O)(=O)C1CCCC1,-36.61%
16,O=C(Nc1ccccc1Oc1cccc(F)c1)NC1CCS(=O)(=O)C1 (stereo not drawn),11.88%
17,CCN(CCO)C(=O)C1CCC(=O)N(Cc2cccc(OC)c2)C1 (stereo not drawn),53.61%
18,O=C(N1CCCC1)N1CCOCC2(CCN(Cc3cccs3)C2)C1 (stereo not drawn),25.31%
19,COC(=O)c1ccc(Cl)c(NS(=O)(=O)c2cnn(C)c2)c1,50.48%
20,O=C(O)C(c1ccc2c(c1)OCCO2)N1CCCCCC1 (stereo not drawn),19.56%
21,CC(C1CC1)N(C)C(=O)CCn1cccn1 (stereo not drawn),31.51%
22,CCCN(CCO)C(=O)C1CCC(=O)N(Cc2ccc(Cl)cc2)C1 (stereo not drawn),-49.57%
